Compounds without any hit were thinned out: in the full panel of roughly 83,000, 20% have a hit.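 The test compound was applied at a single concentration to cells in 96-well plates for 48 hours, and percent growth was recorded.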 Unmarked numbers belong to inactive results. The source made the active and inactive calls. How the source made its calls: active means growth percent below 10; inactive means the rest.
These compounds were tested on MDA-MB-468 breast (assay: NCI-60 one-dose screen, 48 h (100 = growth as untreated, 0 = no growth, -100 = all killed)). Conditions: 10 µM unless noted.

SMILES | growth
CCCCc1c(CCC)c(=N)c2ccccc2n1C | 74.2%
c1ccc2nc(N3CCOCC3)c(N3CCCCC3)nc2c1 | 94%
O=[N+]([O-])c1ccc(Cl)c(-c2cc(CCCCO)on2)c1 | 98.3%
Cc1ccc(C(=O)NN2C(=O)CSC2c2ccc(Cl)cc2)cn1 (stereo not given) | 110%
CS(=O)(=O)c1ccc(-n2cc(/C=N/O)c(-c3ccccc3)n2)cc1 | 35%
COc1cc2c(cc1OC)C(=O)C(CC1CCN(C(=O)Nc3ccc(C)cc3)CC1)C2 (stereo not given) | 93.1%
CC(C)(C)c1ccc(O)c(Cc2cc(C(C)(C)C)ccc2O)c1 | 119%
O=C1c2ccccc2C(=O)c2c1ccc1c(=O)n(-c3ccccc3C(F)(F)F)nnc21 | -50.3% (active)
Cc1ccc(C2CC3c4ccccc4C2C2CCCCN32)cc1 (stereo not given) | -0.132% (active)
c1ccc(C2=Nc3ccccc3SC2)cc1 | 122%
CC(C)/C=C/CC[C@](C)(O)[C@H]1CC[C@]2(C)[C@@H]1CC[C@@H]1[C@@]3(C)C/C(=C/c4cccc(C(F)(F)F)c4)C(=O)C(C)(C)[C@@H]3CC[C@]12C | 104%
O=C(Nc1ccc(OS(=O)(=O)c2ccccc2)cc1)C12CC3CC(CC(C3)C1)C2 | 40.5%
CN1CCN(Cc2ccc3c(NNC(=O)c4ccccc4)nc4cc(F)ccc4n23)CC1 | -12.5% (active)
Cc1cc(N/N=C/c2nc(-c3ccccc3)oc2C)c2cc(Cl)ccc2n1 | -74.7% (active)
Clc1ccc(Sc2nc(NC3CC3)nc(Sc3ccc(Cl)cc3)n2)cc1 | 91.2%

— PubChem BioAssay (NCI)
